Laboratory results reported in ChEMBL document CHEMBL1201862, “PubChem BioAssay data set” (2004).

species on record: Homo sapiens; test: Quantitative High-Throughput Screen for Compounds Blocking the Interaction Between CBF-beta and RUNX1 for the Treatment of Acute Myeloid Leukemia: Summary. [Related pubchem assays (depositor defined):AID1477, AID504370, AID504374, AID504375]; format: functional

SMILES	Potency
O=C(O)CCCC[C@@H]1SC[C@H]2NC(=O)N[C@@H]12	12.6 µM (active)
CC1CC(NC(=O)C2C3CCC(O3)C2C(=O)O)CC(C)(C)C1 (centres undefined)	0.112 µM (active)
CCCCn1c(NS(=O)(=O)c2ccccc2)c(C(=O)OCC)c2nc3ccccc3nc21	0.112 µM (active)
O=C(O)CCCC[C@@H]1SC[C@@H]2NC(=O)N[C@@H]21	1.78 µM (active)
